Luc counter = counter-screen: inhibitors of Kinase-Glo firefly luciferase. Q27757. Kinase-Glo luciferase, ATP luminescence, 8 min. Potency, µM (doses to about 38.3 µM), for inactives: at the highest dose activity change, negative = inhibition, most hits filed as inhibitors. 200,000 tested, 0.28% active. AID 1379; note: % is set by controls: 0 for no effect and ±100 for the full control effect; nearly all actives have a fitted effect of over 60% in size
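Compound is pinned into ATP-containing buffer (10 uM ATP, imidazole pH 7.2, 7 mM MgCl2). Kinase-Glo luciferase reagent is then added. Light output is recorded following an 8-min room-temperature incubation.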
SMN2 splice enh = SMN2 splice variant enhancement; Potency, µM (titrated, usually from 46.1 µM), for the others: top-dose activity change, positive = activation, actives largely listed as activators; 210,000 tested, 2.8% active; HEK293 SMN2-luciferase splicing reporter, luminescence, 30-36 h; AID 1458; note: % of control where 0% means no effect; nearly all actives have a fitted effect of over 55% in size
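HEK293 cells carry an SMN2 […]–luciferase reporter in which exon 7 inclusion puts luciferase in frame. Cells were plated 10-12 h before compound addition, then incubated 30-36 h at 37C. ONE-Glo luminescence was read; sodium butyrate at 4.5 mM final served as control.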
NPC1 prom act = NPC1 promoter activation. AID 485313. Potency, µM (doses to about 9.22 µM), for inactives: top-dose activation, most hits filed as activators. Huh7 NPC1 promoter luciferase reporter, 24 h. 320,000 tested, 2.4% active; note: % of control where 0% means no effect; nearly all actives have a fitted effect of over 60% in size
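Luminescence read-out of NPC1 promoter-driven luciferase in stably transfected Huh7 cells; compounds delivered in DMSO and left 24 h at 37C, 5% CO2, qHTS titration format.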
FLuc modulator = inhibits or activates purified firefly luciferase, miR-21 counter-screen | purified FLuc, Km substrates, luminescence inhibition | Potency, µM (top dose mostly 57.5 µM), inactives show at the top dose activity change, negative = inhibition, actives largely listed as inhibitors | 360,000 tested, 6.9% active | AID 588342;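 note: plate controls were vehicle for no effect and reference inhibitor for full effect; nearly all actives have a fitted effect of over 55% in size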
Target sequence (P08659 whole entry, looked up): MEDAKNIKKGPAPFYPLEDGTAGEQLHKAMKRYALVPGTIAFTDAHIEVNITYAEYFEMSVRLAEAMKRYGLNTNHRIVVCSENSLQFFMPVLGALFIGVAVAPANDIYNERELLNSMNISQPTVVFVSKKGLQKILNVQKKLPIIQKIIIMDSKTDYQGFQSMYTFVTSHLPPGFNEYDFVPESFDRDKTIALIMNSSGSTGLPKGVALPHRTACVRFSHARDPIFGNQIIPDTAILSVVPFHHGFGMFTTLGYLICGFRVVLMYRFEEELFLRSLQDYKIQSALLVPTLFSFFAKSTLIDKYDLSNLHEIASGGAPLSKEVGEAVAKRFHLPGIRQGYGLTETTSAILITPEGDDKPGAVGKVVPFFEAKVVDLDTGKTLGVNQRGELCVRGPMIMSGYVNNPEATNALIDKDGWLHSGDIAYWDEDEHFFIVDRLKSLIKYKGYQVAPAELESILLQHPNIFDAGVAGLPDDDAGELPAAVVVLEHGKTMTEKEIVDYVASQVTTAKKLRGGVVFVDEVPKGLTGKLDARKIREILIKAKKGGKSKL
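Purified P. pyralis luciferase, 10 nM final, with Km-level 10 uM D-luciferin and 10 uM ATP in 50 mM Tris acetate pH 7.5, 10 mM Mg acetate, 0.01% Tween-20, 0.05% BSA; 6-point qHTS titration about 60 µM downward; luminescence read.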
Rab9 promoter act = activators of Rab9 promoter; Huh7 Rab9 promoter-luciferase reporter, luminescence, 24 h; Potency, µM (doses to about 9.22 µM), without a hit: top-dose activation, negative = inhibition, most hits filed as activators; 320,000 tested, 2.8% active; note: % of control where 0% means no effect; nearly all actives have a fitted effect of over 60% in size
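Huh7 cells stably carrying a Rab9 promoter-luciferase reporter, 1500 cells per well in OP-MEM I with 10% FBS, treated with compound 24 hours at 37C. Luciferase activity read by luminescence after 10 minutes with Amplite reagent.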
Numbers without * were called inactive; ? = inconclusive; . = no result given; [ ] = dose if it differs, or a comment. Compounds with a hit are over-represented: about 7.3% of the library has one in this group of screens. Calls come from the whole dose curve; as a rule, active = well fitted curve in the direction sought with a large enough effect; inconclusive = small, poorly fitted or top-dose-only effect, or another doubt; inactive = no such curve, though single readings can be large; an effect the other way counts as inactive or inconclusive. Potency is the fitted concentration of half-maximal effect.

SMILES	Luc counter	SMN2 splice enh	NPC1 prom act	FLuc modulator	Rab9 promoter act
O=C(Nc1ccncc1)c1cc(-c2cccc(Br)c2)nc2ccccc12	.	.	3.3%	-26.9%	-7.0%
COc1cc(/C=C/c2ccc3c([N+](=O)[O-])cccc3n2)ccc1OCC(=O)O	.	.	2.7%	3.38µM*	-0.3%
COc1ccc2c(c1)CC(C(=O)NCCN1CCN(c3cccc(C)c3C)CC1)CO2 (configuration not stated)	.	.	.	-1.0%	.
Cc1cccc(NC(=O)C2CCN(S(=O)(=O)c3cccc4nsnc34)CC2)c1C	.	-0.2%	.	-7.3%	.
CCOc1ccc2ccccc2c1/C=N\NC(=O)c1ccc([N+](=O)[O-])cc1	.	.	0.0%	9.53µM*	-0.7%
NC(N)=N[C@H](CC(=O)O)c1ccccc1	-5.8%[7.66 µM]	-15.1%[9.22 µM]	.	.	.
CC1CCN(C(=O)/C=C/c2ccc(C(C)(C)C)cc2)CC1	-1.3%	21.5%	18.0%	15.1µM*	28.9%
COc1ccc(-c2onc(C)c2C)cc1S(=O)(=O)NCC1CCN(Cc2cc(C)ccc2C)CC1	.	.	.	-1.6%	.
CCOc1cc(/C=N\NC(=O)OC)ccc1OC(=O)c1ccco1	-0.6%	-35.2%	1.2%	7.4%	5.5%
CCCCN1c2ccccc2N(CCCO)c2cc(C)nnc21	-0.6%	13.0%	12.7%	12µM*	3.5%
O=C(c1c[nH]c2ccccc12)N1CCN(Cc2ccccc2)CC1	-0.7%	-18.3%	-3.4%	21.3µM*	3.7%
CCCCc1nnc(NC(=O)c2oc3ccc(OC)cc3c2C)s1	.	.	21.1%	-25.0%	16.2%
O=C(N/N=C/c1cccc2ccccc12)c1ccncc1	.	.	3.2%	?	-6.7%
Cc1ccc(C)c(NC(=O)C2CCN(c3nn4c(=O)cc(C)nc4s3)CC2)c1	.	5.5%	.	-0.9%	.
CCC(=O)C1CCCN(C(=O)CCc2nnc(C3(c4ccc(Cl)cc4)CCC3)o2)C1 (configuration not stated)	.	.	?	13.5µM*	?
O=C1CC(c2ccccc2)Oc2cc(O)cc(O)c21 (configuration not stated)	.	.	20.7%	16.9µM*	14.3%
Cc1ccc(N(C)S(=O)(=O)c2nnc(NC(=O)CC(C)C)s2)cc1	.	.	.	-10.7%	.
CCc1ccc(C(=O)COC(=O)c2n[nH]c3ccccc23)cc1	-4.5%	-12.5%	1.78µM*	3.01µM*	0.891µM*
O=C(NC1CCCC1)c1ccc(CSc2nc3cccnc3n2Cc2ccc(F)cc2)cc1	.	.	.	-8.4%	.
CCCOc1cccc(/C=N/NC(=O)c2csc(C)c2C)c1	-0.9%	-24.7%	21.7%	4.78µM*	10.3%
CN(Cc1ccccc1)Cc1c(O)ccc2ccccc12	.	.	-0.7%	26.9µM*	0.5%
Cc1cccc(-c2nn3c(=O)cc(CN4CCN(S(=O)(=O)c5ccc(Cl)cc5)CC4)nc3s2)c1	.	.	.	-9.3%	.
COc1ccc(-n2ncc(N(C)n3cccc3)c(Cl)c2=O)cc1	.	.	1.26µM*	4.78µM*	0.562µM*
COc1ccc(Cl)cc1NC(=O)C1CCCN(S(=O)(=O)c2ccc3c(c2)CCCC(=O)N3)C1 (configuration not stated)	.	.	.	-18.1%	.
N/C(=N\NC(=O)c1ccc(F)cc1)c1cc2ccccc2oc1=O	0.3%	1.8%	4.9%	-7.0%	-0.9%
SMILES	Luc counter	SMN2 splice enh	NPC1 prom act	FLuc modulator	Rab9 promoter act
CC(C)c1ccc(NC(=O)C(C)N(c2ccccc2)S(C)(=O)=O)cc1 (configuration not stated)	.	-18.0%	.	-7.2%	.
COc1cc(/C=C/[N+](=O)[O-])ccc1OCc1cccc(C(=O)O)c1	-6.5%	1.26µM*	1µM*	0.213µM*	1.26µM*
O=C(Nc1ccc(Br)cc1F)c1cc(S(=O)(=O)NCc2ccc(F)cc2)ccc1F	.	.	.	-7.3%	.
O=C(NC(=S)Nc1ccc(N2CCCCC2)c(Cl)c1)c1ccc2c(c1)OCCO2	-3.6%	-54.0%	-24.3%	?	-30.3%
CC(C)c1ccc(/C=N/NC(=O)c2c(Cl)cnn2C)cc1	-11.7%	8.91µM*	3.16µM*	0.675µM*	2.82µM*
O=C1CN(C(=O)COc2ccc(Cl)cc2)C(c2ccc(F)cc2)c2cc(Cl)ccc2N1 (configuration not stated)	.	-2.1%	.	2.1%	.
Cc1ccc(Nc2nc3c(c(=O)[nH]2)CCCC3)cc1	-2.7%	?	?	?	?
COc1ccc(/C=C2\CCCc3c2nc2ccccc2c3C(=O)O)cc1OC	.	.	1.0%	?	3.1%
CCc1nc2ccc(Cc3ccc4nc(CC)[nH]c4c3)cc2[nH]1	.	.	-1.5%	12µM*	9.7%
CCOc1ccc(C(=O)CCCC(=O)c2ccc(OCC)cc2)cc1	.	.	?	6.75µM*	18.6%
CC(=O)Nc1sc(N/N=C\c2ccco2)nc1-c1cccs1	2.2%	-11.2%	-1.9%	16.9µM*	16.4%
O=C(COc1cccc2cccnc12)Nc1ccccc1	-0.8%	?	?	21.3µM*	3.98µM*
O=C(Oc1ccc(-c2cnc3ccccc3n2)cc1)c1ccco1	?	?	?	0.269µM*	?
O=c1[nH]c2ccccc2nc1/C=C/c1ccc(O)cc1	-7.2%	.	?	6.75µM*	3.55µM*
CCCCOC(=O)c1sc2nc(C)cc(C)c2c1N	.	.	3.55µM*	10.7µM*	2.82µM*
CCCn1c(/N=C/c2c[nH]c3ccccc23)nc2ccccc21	-0.1%	-16.7%	3.0%	2.69µM*	-0.2%
Cc1cc(NC(=O)Nc2csc3c2CCCC3)ccc1Br	.	-1.0%	.	?	.
COc1cc(/C=C(\C#N)C(=O)N2CCc3ccccc32)ccc1O	.	.	-0.6%	16.9µM*	-7.4%
COc1ccc(/C=N/NC(=O)c2ccccc2O)cc1Cn1nnc2ccccc21	.	.	0.2%	21.3µM*	0.6%
CC(C)Oc1ccc(Br)cc1C(=O)N/N=C/c1c[nH]c2ccccc12	.	.	-5.2%	-21.0%	2.1%
O=c1cc(-c2ccc(F)cc2)nc(SCc2nc(-c3cccc(C(F)(F)F)c3)no2)[nH]1	.	.	.	-14.5%	.
CCOC(=O)/C(C#N)=C/c1c[nH]c2ccccc12	3.4%	10.9%	-2.9%	19µM*	25.3%
O=C(O)Cc1sc(Nc2ccc(F)cc2)nc1-c1cccs1	-1.3%	.	26.1%	16.9µM*	?
CN(C)c1ccc(NC(=O)c2ccc([N+](=O)[O-])cc2Cl)cc1	-2.2%	10µM*	2.51µM*	4.26µM*	3.16µM*
Cc1ccc(C(=O)Nc2cccc(C(=O)O)c2)cc1S(=O)(=O)N1CCCCC1	-12.3%	11.2µM*	0.794µM*	0.338µM*	0.398µM*
COc1ccc(/C=C/C(=O)N(C)C2CCCCC2)cc1Br	-2.1%	?	15.7%	23.9µM*	22.5%
Cc1ccc(C)n1-c1cc([N+](=O)[O-])ccc1-n1ccnc1	.	.	2.9%	-2.1%	-4.3%
COc1ccc(C(=O)Nc2nnc(C)s2)cc1	.	11.2µM*	.	13.5µM*	.

Compound activity (PubChem BioAssay)
